Assay results taken from PubChem BioAssay (NCATS).
Results filed as inconclusive are left out. Calls of active or inactive are those of the source. Calls follow the shape of the dose curve; as a rule, active = well fitted curve in the direction sought with a large enough effect; inconclusive = small, poorly fitted or top-dose-only effect, or another doubt; inactive = no such curve, though single readings can be large; an effect the other way counts as inactive or inconclusive.

Columns and labels:
CRL-7250 = normal cell line; test: Cytotoxic Profiling of Annotated Libraries Using Quantitative High-Throughput Screening (AID 1296008); conditions: Five cell lines viability, CellTiter-Glo ATP luminescence, 48-72 h; max response: active compounds read low; also: nearly all actives have a fitted effect of over 60% in size
In short: (§1)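 Cells exposed to compounds for 48 or 72 hr at 37 degrees Celsius. Viability read as ATP-coupled luminescence with CellTiter-Glo after 10 min at room temperature.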

HaCat = test: as above; conditions: Five cell lines viability, CellTiter-Glo ATP luminescence, 48-72 h; max response: active compounds read low
In short: as §1

KB-3-1 = test: as above; conditions: Five cell lines viability, CellTiter-Glo ATP luminescence, 48-72 h; max response: active compounds read low
In short: as §1

NIH3T3 = test: as above; conditions: Five cell lines viability, CellTiter-Glo ATP luminescence, 48-72 h; max response: active compounds read low
In short: as §1

C33A = test: Primary qHTS to identify gynecologic anti-cancer compounds using libraries of approved drugs and bioactive compounds (AID 1345084); conditions: Gynecologic cancer cell panel viability, ATPlite luminescence, 48 h; series mostly up to 57.5 µM; also: nearly all actives have a fitted effect of over 55% in size
In short: (§2)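 Five-point cytotoxicity, 48 h drug exposure at 37 C, 5% CO2, on cells seeded 16 h beforehand. ATP content read by ATPlite luminescence.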

CASKI = test: as above; conditions: Gynecologic cancer cell panel viability, ATPlite luminescence, 48 h; series mostly up to 57.5 µM
In short: as §2

Es-2 = test: as above; conditions: Gynecologic cancer cell panel viability, ATPlite luminescence, 48 h; series mostly up to 57.5 µM
In short: as §2

HeLa = test: as above; conditions: Gynecologic cancer cell panel viability, ATPlite luminescence, 48 h; series mostly up to 57.5 µM
In short: as §2

Hek293T = test: as above; conditions: Gynecologic cancer cell panel viability, ATPlite luminescence, 48 h, control line for the selectivity index; series mostly up to 57.5 µM
In short: as §2

JEG-3 = test: as above; conditions: Gynecologic cancer cell panel viability, ATPlite luminescence, 48 h; series mostly up to 57.5 µM
In short: as §2

OV90 = test: as above; conditions: Gynecologic cancer cell panel viability, ATPlite luminescence, 48 h; series mostly up to 57.5 µM
In short: as §2

CAOV3 = test: as above; conditions: Gynecologic cancer cell panel viability, ATPlite luminescence, 48 h; series mostly up to 57.5 µM
In short: as §2
% is scaled to controls: 0 for no effect and ±100 for the full control effect.

OC1(CN2CCC(COc3noc4cccc(O[C@@H]5CCOC5)c34)CC2)CCOCC1
inactive: max response (CRL-7250) -0.0295% | max response (HaCat) -23.1% | max response (KB-3-1) 2.03% | max response (NIH3T3) -22.8% | Potency (C33A) | Potency (CASKI) | Potency (Es-2) | Potency (HeLa) | Potency (Hek293T) | Potency (JEG-3) | Potency (OV90)

C[C@H]1CO[C@@H]2Cn3cc(C(=O)NCc4ccc(F)cc4F)c(=O)c(O)c3C(=O)N12
inactive: max response (CRL-7250) -9.56% | max response (HaCat) 1.95% | max response (KB-3-1) -18.7% | max response (NIH3T3) 2.62% | Potency (C33A) | Potency (CAOV3) | Potency (CASKI) | Potency (Es-2) | Potency (HeLa) | Potency (Hek293T) | Potency (OV90)

COc1ccc(N2CCN(C(=O)c3cc4c(s3)-c3ccccc3S(=O)(=O)C4)CC2)cc1
inactive: max response (CRL-7250) 4.26% | max response (HaCat) 2.45% | max response (KB-3-1) -19.5% | max response (NIH3T3) -22% | Potency (C33A) | Potency (CAOV3) | Potency (CASKI) | Potency (Es-2) | Potency (HeLa) | Potency (JEG-3) | Potency (OV90)

COC(=O)c1ccc(N2CCN(C)CC2)c(NC(=O)c2cccc(OC)c2)c1
inactive: max response (CRL-7250) -14.2% | max response (HaCat) -1.79% | max response (KB-3-1) -6.24% | max response (NIH3T3) 3.28% | Potency (C33A) | Potency (CASKI) | Potency (Es-2) | Potency (HeLa) | Potency (Hek293T) | Potency (JEG-3) | Potency (OV90)

C[C@@H]1C[C@H]2O[C@@]3(O[C@@H]2C(C)(C)O)C(O)[C@@]2(C)C4CCC5C(C)(C)[C@@H](O[C@H]6OC[C@H](O)[C@@H](O)[C@@H]6O)CC[C@@]56C[C@@]46CC[C@]2(C)C13 (some centres undefined)
inactive: max response (CRL-7250) 1.57% | max response (HaCat) -16.2% | max response (KB-3-1) -6.46% | max response (NIH3T3) -0.0399% | Potency (C33A) | Potency (CAOV3) | Potency (CASKI) | Potency (Es-2) | Potency (HeLa) | Potency (Hek293T) | Potency (JEG-3) | Potency (OV90)

CNC(=O)c1ccc2c(c1)CCO[C@H]2CCN1CCN(c2ccc(OC)cc2)CC1
inactive: max response (CRL-7250) 1.26% | max response (HaCat) -0.835% | max response (KB-3-1) -8.62% | max response (NIH3T3) 2.66% | Potency (C33A) | Potency (CAOV3) | Potency (CASKI) | Potency (Es-2) | Potency (HeLa) | Potency (Hek293T) | Potency (JEG-3) | Potency (OV90)

C[C@@H]1O[C@@H](O[C@H]2[C@H](OC(=O)[C@]34CCC(C)(C)C[C@H]3C3=CCC5[C@@]6(C)C[C@H](O)[C@H](O[C@@H]7O[C@H](C(=O)O)[C@@H](O)[C@H](O)[C@H]7O)[C@@](C)(CO)C6[C@H](O)C[C@@]5(C)[C@]3(C)C[C@H]4O)O[C@@H](CO)[C@@H]2O)[C@H](O)[C@H](O)[C@H]1O[C@@H]1OC[C@@H](O)[C@H](O[C@H]2OC[C@](O)(CO)[C@H]2O)[C@H]1O (some centres undefined)
inactive: outcome (CRL-7250) | max response (HaCat) -2% | max response (KB-3-1) -0.0365% | max response (NIH3T3) -0.318% | activity change, negative = cytotoxicity (C33A) -18.2% [at 6.55 µM] | activity change, negative = cytotoxicity (CAOV3) -15.4% [at 6.55 µM] | activity change, negative = cytotoxicity (CASKI) -0.268% [at 6.55 µM] | activity change, negative = cytotoxicity (HeLa) -1.36% [at 6.55 µM] | activity change, negative = cytotoxicity (Hek293T) -4.09% [at 6.55 µM] | activity change, negative = cytotoxicity (JEG-3) -17.4% [at 6.55 µM] | activity change, negative = cytotoxicity (OV90) -4.96% [at 6.55 µM]

CC(=O)OC/C(=C/C(=O)O)CC[C@@H]1C(C=O)=CC[C@@H]2C(C)(C)CCC[C@@]12C
inactive: max response (CRL-7250) 4.87% | max response (HaCat) 3.05% | max response (KB-3-1) 3.67% | max response (NIH3T3) 3.58% | Potency (C33A) | Potency (CAOV3) | Potency (CASKI) | Potency (Es-2) | Potency (HeLa) | Potency (Hek293T) | Potency (JEG-3) | Potency (OV90)

CCOC(=O)C1=Cc2ccc(C(F)(F)C(F)(F)F)cc2N=C(N)C1
inactive: max response (CRL-7250) -15.9% | max response (HaCat) -0.757% | max response (KB-3-1) -20.4% | max response (NIH3T3) -6.78% | Potency (C33A) | Potency (CAOV3) | Potency (CASKI) | Potency (Es-2) | Potency (HeLa) | Potency (Hek293T) | Potency (OV90)

CCCC(CCC)C(=O)NCc1ccc2c(cnn2-c2ccccc2OC)c1
inactive: max response (CRL-7250) -29.2% | max response (HaCat) 3.89% | max response (KB-3-1) -13.4% | max response (NIH3T3) 0.011% | Potency (C33A) | Potency (CAOV3) | Potency (CASKI) | Potency (Es-2) | Potency (HeLa) | Potency (Hek293T) | Potency (JEG-3) | Potency (OV90)

C[C@@H](NC(=O)[C@H](O)c1cc(F)cc(F)c1)C(=O)N[C@@H]1C(=O)N(C)c2ccccc2-c2ccccc21
inactive: max response (CRL-7250) 0.116% | max response (HaCat) -11.4% | max response (KB-3-1) 5.92% | max response (NIH3T3) -0.195% | Potency (C33A) | Potency (CAOV3) | Potency (CASKI) | Potency (Es-2) | Potency (HeLa) | Potency (Hek293T) | Potency (JEG-3) | Potency (OV90)

Cc1c(C2=CCN(C(=O)N(C)C(C)C)CC2)nnn1-c1cccnc1F
inactive: max response (CRL-7250) -2.94% | max response (HaCat) 3% | max response (KB-3-1) 7.23% | max response (NIH3T3) -3.1% | Potency (C33A) | Potency (CAOV3) | Potency (CASKI) | Potency (Es-2) | Potency (Hek293T) | Potency (JEG-3) | Potency (OV90)

C/C(=C\CCC(C)C1=CCC2(C)OC3=C(CC12)C(=O)C(O)CC3)CO (centres undefined)
inactive: max response (CRL-7250) -17.6% | max response (HaCat) -38% | max response (KB-3-1) -18.5% | max response (NIH3T3) -0.114% | Potency (C33A) | Potency (CAOV3) | Potency (CASKI) | Potency (Es-2) | Potency (HeLa) | Potency (Hek293T) | Potency (JEG-3) | Potency (OV90)
